GRP78 ERSR act – induces the endoplasmic reticulum stress response in human glioma cells; AID 602332; U87-MG GRP78 promoter luciferase reporter, 16 h; hit rate 0.02% among 420,000; Potency, µM, hits mostly activators; note: series mostly up to about 76 µM; nearly all actives have a fitted effect of over 35% in size
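Stably transfected U87-MG glioma cells carrying a GRP78-based luciferase sensor; 16 h compound incubation. Luminescence end-point read 10 min after Bright-Glo addition at room temperature.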
CBFb RUNX1 block – inhibitors of human CBF-beta and RUNX1 interaction; Q01196+Q13951; AlphaScreen CBFb-His/RUNX1-biotin binding, biochemical; Potency, µM (series often up to 59.8 µM), usual class: inhibitors; 230,000 tested, under 10 active; AID 1477
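CBF-beta (His) and RUNX1 (biotin), 30 nM each; 20 min preassociation; + compound, 15 min; + beads 50 ng each (Ni, streptavidin), 90 min; RT; AlphaScreen read.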
Integrin act MD – integrin-mediated muscular dystrophy alleviation activation; hit rate 0.064% among 350,000; Potency, µM (series often up to 38.3 µM), usual class: activators; alpha7betagal myoblasts, beta-gal FDG fluorescence, 48 h; AID 624291; note: nearly all actives have a fitted effect of over 60% in size
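alpha7betagal+/- myoblasts (passage 13, 250/well) treated 48 h at 37C with compounds at 1:260 dilution of DMSO stock. Lysed, then beta-galactosidase activity read as FDG fluorescence (ex 480/em 540) after 30 min, with pre-read for autofluorescence.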
N370S GC – inhibits or activates N370S mutant glucocerebrosidase; Potency, µM (doses to about 59.4 µM), usual class: inhibitors; N370S GC spleen homogenate, 4MU-glucoside fluorescence; hit rate 0.092% among 330,000; AID 2101
Anesthetic bind – candidate novel general anesthetic via apoferritin binding | P02791 | apoferritin/1-aminoanthracene competitive binding, fluorescence | Potency, µM (titrated, usually from 77.5 µM), usual class: inhibitors | hit rate 0.074% among 350,000; note: nearly all actives have a fitted effect of over 20% in size
Target sequence (P02791 2-175 limits assumed): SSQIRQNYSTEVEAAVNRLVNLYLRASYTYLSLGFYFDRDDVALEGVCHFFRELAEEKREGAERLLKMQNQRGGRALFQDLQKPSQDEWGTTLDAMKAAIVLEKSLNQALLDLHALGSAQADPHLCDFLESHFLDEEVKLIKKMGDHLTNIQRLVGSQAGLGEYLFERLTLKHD
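Horse-spleen apoferritin (10 uM) was mixed with 50% saturated 1-aminoanthracene in PBS, exposed to compounds for 10 min at room temperature, and read for fluorescence (ex 380 nm, em 535 nm). Competitive displacement was fitted with a four-parameter Hill equation.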
ClpP mod – qHTS Assay for Activators of ClpP; AID 651965, 2013; Potency, µM (highest dose often 57.5 µM); purified B. subtilis ClpP, FRET peptide cleavage, 20 min; ATP-dependent Clp protease proteolytic subunit (Bacillus subtilis (strain 168)), P80244; hit rate 1.9% among 340,000; active = well fitted falling curve with a large enough effect; inconclusive = small, poorly fitted or top-dose-only effect; inactive = no such curve, though single readings can be large or run the other way; note: the source files actives as falling curves though it sought activators and does not explain the sign; nearly all actives have a fitted effect of over 65% in size
Target sequence (P80244 whole entry, looked up): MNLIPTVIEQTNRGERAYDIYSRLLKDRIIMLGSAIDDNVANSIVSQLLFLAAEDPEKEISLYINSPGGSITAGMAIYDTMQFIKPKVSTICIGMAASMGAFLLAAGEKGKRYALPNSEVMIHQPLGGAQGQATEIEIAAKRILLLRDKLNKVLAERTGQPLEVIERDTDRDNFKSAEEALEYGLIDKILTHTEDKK
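ClpP 10 microg/mL final, pH 8 Tris/KCl buffer with BSA, glycerol, Tween-20; compound pinned in; FRET-FV substrate; RT 20 min; Ex320/Em430; ΔFRET vs ADEP 5.8 microM, DMSO, no enzyme.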
A number is an active result; [ ] = another dose, or the depositor's remark. This is one part of a sample in which hits are shown more often than they occur. Unless noted, calls come from the whole dose curve; as a rule, active = well fitted curve in the direction sought with a large enough effect; inconclusive = small, poorly fitted or top-dose-only effect, or another doubt; inactive = no such curve, though single readings can be large; an effect the other way counts as inactive or inconclusive.

Screening CCOC(=O)c1[nH]c2cc3c(cc2c1NC(=O)CN1CCC2(CC1)OCCO2)OCO3 returned GRP78 ERSR act inactive, CBFb RUNX1 block inactive, Integrin act MD inactive, N370S GC inactive, Anesthetic bind inactive and ClpP mod inconclusive.
Cc1cc(Br)ccc1NC(=O)COC(=O)c1ccccc1OCC(=O)N(C)C was read as GRP78 ERSR act inactive and ClpP mod inactive.
For COc1ccc(C(CNC(=O)C(C)Oc2ccc(Br)cc2)N2CCOCC2)cc1 (stereo not drawn) the results were GRP78 ERSR act inactive, Integrin act MD inactive, N370S GC inconclusive and ClpP mod 28µM.
`CCCCN(Cc1cc2cc(OC)ccc2[nH]c1=O)C(=O)COc1ccccc1` gave GRP78 ERSR act inactive, Integrin act MD inactive and ClpP mod inactive.
CCOC(=O)C1=C(C)NC2=C(C(=O)C(C(=O)OCC)C(c3ccco3)C2)C1c1ccccn1 (stereo not drawn) was read as GRP78 ERSR act inactive, CBFb RUNX1 block inactive, Integrin act MD inactive, N370S GC inactive, Anesthetic bind inactive and ClpP mod 32µM.
`CN(C)c1ccc(-c2noc(-c3ccccc3O)n2)cc1` gave GRP78 ERSR act inactive, CBFb RUNX1 block inactive, Integrin act MD inactive, N370S GC inactive, Anesthetic bind inactive and ClpP mod 10µM.
`Cc1cccc2cc(C#N)c(NCCNS(=O)(=O)c3ccc4c(c3)OCCO4)nc12` gave GRP78 ERSR act inactive, CBFb RUNX1 block inconclusive, Integrin act MD inactive, N370S GC inactive, Anesthetic bind inactive and ClpP mod 32µM.
`CC(=O)Nc1ccc2nc(-c3ccccn3)[nH]c2c1` gave GRP78 ERSR act inactive, CBFb RUNX1 block inactive, Integrin act MD inactive, N370S GC inactive, Anesthetic bind inactive and ClpP mod 11µM.
Cc1ccc(C)c(NC(=O)c2ccc(OCc3c(C)noc3C)cc2)c1 was read as GRP78 ERSR act inactive, Integrin act MD inactive and ClpP mod 31.6µM.
Cc1ccc(-n2nc(C)c3c(C)cc(=O)[nH]c32)cc1 was read as GRP78 ERSR act inactive, CBFb RUNX1 block inactive, Integrin act MD inactive[7.66 µM], N370S GC inactive, Anesthetic bind inactive and ClpP mod 28µM.
Screening CC(=O)Nc1ccccc1OCC(=O)NCCc1ccc(Cl)cc1Cl returned GRP78 ERSR act inactive, CBFb RUNX1 block inactive, Integrin act MD inactive, N370S GC inactive, Anesthetic bind inactive and ClpP mod 31.6µM.
NC(=O)Nc1ccc(C(=O)OCC(=O)Nc2ccc([N+](=O)[O-])cc2C(F)(F)F)cc1 was read as GRP78 ERSR act inactive, CBFb RUNX1 block inactive, Integrin act MD inactive, N370S GC inactive, Anesthetic bind inactive and ClpP mod inactive.
Screening Cc1nc(Nc2ccc(O)cc2)c2c3c(sc2n1)CCCC3 returned GRP78 ERSR act inactive, CBFb RUNX1 block inactive, Integrin act MD inactive, N370S GC 11.2µM and Anesthetic bind inactive.
`COc1ccc(-c2cc(C(F)(F)F)nc(N3CCN(C)CC3)n2)cc1` gave GRP78 ERSR act inactive, CBFb RUNX1 block inactive, Integrin act MD inactive, N370S GC inactive, Anesthetic bind inactive and ClpP mod inactive.
Screening COC[C@@H]1CCCN1c1ccc2c(c1)O[C@@H](COCc1ccccc1)CN([C@@H](C)c1ccccc1)S2(=O)=O returned ClpP mod 14µM.
`Cc1ccnc2ccccc12` gave GRP78 ERSR act inactive and ClpP mod inactive.
For COc1ccccc1CCNc1ncnc2sc(C(=O)N3CCCC3)c(C)c12 the results were GRP78 ERSR act inactive.
For Cc1cc(C(=O)OCC(=O)N2CCN(C(=O)c3ccco3)CC2)c(C)n1-c1ccc(F)cc1 the results were GRP78 ERSR act inactive, CBFb RUNX1 block inactive, Integrin act MD inactive, N370S GC inactive, Anesthetic bind inactive and ClpP mod inactive.
For c1ccc(-c2n[nH]c(-c3ccccn3)n2)nc1 the results were GRP78 ERSR act inactive, CBFb RUNX1 block inactive, Integrin act MD inactive, N370S GC inactive, Anesthetic bind inactive and ClpP mod 25.1µM.
Screening O=[N+]([O-])c1ccc(N2CCN(S(=O)(=O)c3ccccc3)CC2)cc1NCC1CCCO1 (stereo not drawn) returned GRP78 ERSR act inactive, CBFb RUNX1 block inactive, Integrin act MD inactive, N370S GC inactive, Anesthetic bind inactive and ClpP mod inactive.
CN(C)CCNC(=O)c1cc2ccccc2oc1=O was read as GRP78 ERSR act inactive, CBFb RUNX1 block inactive, Integrin act MD inactive, N370S GC inactive, Anesthetic bind inactive and ClpP mod 28µM.
Screening CCC(=O)N1c2ccccc2NC2=C(C(=O)CC(c3ccco3)C2)C1c1ccco1 (stereo not drawn) returned GRP78 ERSR act inactive, CBFb RUNX1 block inactive, Integrin act MD inactive, N370S GC inactive, Anesthetic bind inactive and ClpP mod inactive.
For O=C(/C=C/c1ccccc1)CC(O)(c1ccccc1)C(F)(F)F (stereo not drawn) the results were GRP78 ERSR act inconclusive, CBFb RUNX1 block inactive, Integrin act MD inactive, N370S GC inactive, Anesthetic bind inconclusive and ClpP mod inactive.
For Clc1ccc(-c2ccc(/C=N/Nc3cc(N4CCOCC4)nc(N4CCOCC4)n3)o2)cc1 the results were GRP78 ERSR act inactive, CBFb RUNX1 block inactive, Integrin act MD inactive, N370S GC inactive, Anesthetic bind inactive and ClpP mod 7.9µM.
`Nc1cc(-c2ccccc2)ccc1O` gave GRP78 ERSR act inactive, CBFb RUNX1 block inactive, Integrin act MD inactive, N370S GC inactive, Anesthetic bind inconclusive and ClpP mod 32µM.
Screening O=C(CNC(=O)c1cccc(Br)c1)N/N=C/c1ccc[nH]1 returned GRP78 ERSR act inactive, CBFb RUNX1 block inactive, Integrin act MD inactive, N370S GC inactive and Anesthetic bind inconclusive.
`CCCCNC(=O)/C(C#N)=C/c1ccc2c(c1)OCCO2` gave GRP78 ERSR act inactive, CBFb RUNX1 block inactive, Integrin act MD inactive, N370S GC inactive, Anesthetic bind inactive and ClpP mod 25.1µM.
`CCCN(CCC)C(=O)C(CCC(=O)OCCCN1CCN(CCOC(=O)Cc2c(C)n(C(=O)c3ccc(Cl)cc3)c3ccc(OC)cc23)CC1)NC(=O)c1ccccc1` (stereo not drawn) gave GRP78 ERSR act inactive.

Compound activity as filed in PubChem BioAssay.
